Sampled rows, rich in hits. Any-hit rate of the full collection: about 6.2%.
HCMV inh = qHTS Assay for inhibitors of the human cytomegalovirus (HCMV); HFF cells, HCMV-luciferase reporter, 72 h; stronger effect = lower value; activity change, negative = inhibition, % at 57.5 µM; actives 4.5% (n = 410,000); AID 1259415, 2018; in the data active = activity change below about -60%; inconclusive = no clear call, values can overlap the other calls; inactive = above about -39%
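Steps: HFFs plated, 16 h 37C; compounds added; HCMV-luciferase added to MOI 1 PFU/cell; 72 h 37C; OneGlo reagent, 5 min room temperature; luminescence read, normalized to controls.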
FMDV inh = High Throughput Screening for Foot and Mouth Disease Virus Antivirals; Potency, µM (titrated, usually from 57.9 µM), without a hit: at the highest dose activity change, negative = inhibition, most hits filed as inhibitors; actives 1.2% (n = 410,000); FMDV antiviral cell-based qHTS; AID 1159524, 2015; calls by dose curve; tested in HEK293T cells; also: read-out not given here; potency is read from the fitted curve at half-maximal effect; nearly all actives have a fitted effect of over 45% in size
Marburg entry inh = qHTS for inhibitors of binding or entry into cells for Marburg Virus; Marburg virus pseudotyped entry inhibition, cell reporter; Potency, µM (highest dose often 37.8 µM), inactives show top-dose activity change, negative = inhibition, hits mostly inhibitors; actives 1.8% (n = 300,000); calls by dose curve; tested in HEK293 cells; also: potency is read from the fitted curve at half-maximal effect
Lassa entry inh = qHTS for Inhibitors of binding or entry into cells for Lassa Virus | actives 1.2% (n = 300,000) | AID 540256, 2011 | Potency, µM (titrated, usually from 37.9 µM), for the others: at the highest dose activity change, negative = inhibition, most hits filed as inhibitors | Lassa virus pseudotype entry inhibition, cell reporter; calls by dose curve; tested in HEK293 cells; also: potency is read from the fitted curve at half-maximal effect; nearly all actives have a fitted effect of over 50% in size
* marks the source's active call; other numbers are inactive results; ? = inconclusive; · = no result given; [ ] = remark or other dose. % is scaled to controls: 0 for no effect and ±100 for the full control effect.

SMILES	HCMV inh	FMDV inh	Marburg entry inh	Lassa entry inh
COc1ccc(CC(=O)NNc2ncnc3c2cnn3-c2ccccc2)cc1	-7	-9%	24%	5.2µM*
COc1ccc(CC(=O)Nc2sc3c(c2C(=O)Nc2cccc(Cl)c2)CCCCC3)cc1	-106*	?	·	-8%[46.1 µM]
Cc1c(C(=O)Nc2ccc3c(c2)OCCO3)sc2nc(-c3ccccc3)cn12	-84*	16µM*	?	?
CC(=O)N1CCSc2ccc(S(=O)(=O)NCCc3ccc(C)cc3)cc21	0	26%	?	7.9µM*
CN1[C@@H]2CC[C@H]1CC(OC(=O)C(O)c1ccccc1)C2 (some centres undefined)	-12	-23%	·	·
Cc1ccc(Nc2c(-c3ccccn3)nc3cc(C)ccn23)cc1	0	?	?	?
O=C(NCCN1CCOCC1)c1cc(Sc2ccc(F)cc2F)nc2ccccc12	-19	?	-2%[46.1 µM]	?
COc1ccccc1N1CCN(S(=O)(=O)c2ccccc2)CC1	78	-13%	-2%	-1%
OCCSc1nc(-c2ccccc2)nc2ccc(F)cc12	12	0%	·	·
O=C(CSc1n[nH]c(-c2ccccn2)n1)Nc1cccc(Cl)c1	-98*	-20%	?	?
Cc1ccc(NC(=O)c2cc(S(=O)(=O)N3CCCC3)cn2C)cc1C	-10	-4%	·	·
COc1ccc(-n2cc(-c3ccccc3)c3c(N4CC(C)OC(C)C4)ncnc32)cc1 (centres undefined)	14	22µM*	?	?
COc1ccccc1N1CCN(C(=O)c2ccc3c(Cl)c4c(nc3c2)CCCC4)CC1	·	-6%	-27%	-17%
CCOc1ccc(Nc2oc(-c3ccc(Cl)cc3)nc2C#N)cc1	74	46%	7.3µM*	16µM*
CN(C(=O)c1ccccc1F)C(c1ccccc1)c1ccccc1	15	-8%	?	11µM*
Cc1cc2n(n1)C(c1cn(-c3ccccc3)nc1C)Nc1ccccc1-2 (centres undefined)	-26	-4%	10%	19%
COc1ccc(C2c3ccc4ccccc4c3Oc3ncn(CCO)c(=N)c32)cc1 (centres undefined)	·	1%	?	8.9µM*
CCC(CC)C1C(C#N)=C(N)Oc2n[nH]c(C)c21 (centres undefined)	-24	35µM*	?	-19%
Cc1ccc(C)n1C1C(=O)N(Cc2ccc(C(C)C)cc2)c2ccc(Cl)cc21 (centres undefined)	-17	·	·	·
COc1ccc2[nH]cc(CCNC(=O)c3ccccc3Cl)c2c1	-84*	9%	2%[46.1 µM]	-10%
O=C(OCn1ncc(Cl)c(Cl)c1=O)c1cccc(C(F)(F)F)c1	·	14µM*	?	?
CCOc1ccc(S(=O)(=O)N(CC)CC)cc1N	-81*	1%	19%	7%
CCCCN1C(=O)c2[nH]nc(-c3ccccc3O)c2C1c1ccc(OCc2ccccc2)cc1 (centres undefined)	-108*	0%	?	?
COc1ccc(C2=NN(S(=O)(=O)c3ccccc3)C(c3ccccc3)C2)cc1 (centres undefined)	-20	5%	·	·
CC(CCl)OC(C)CCl (centres undefined)	-74*	-19%	·	·
SMILES	HCMV inh	FMDV inh	Marburg entry inh	Lassa entry inh
COc1ccc(Nc2nc(NCc3ccco3)nc(N/N=C/c3ccc(O)cc3)n2)cc1	-61*	-9%	?	-3%
Cc1ccc(CS(=O)(=O)c2ccc(C(=O)N3CCN(c4ccccn4)CC3)cc2[N+](=O)[O-])cc1	-91*	16µM*	?	-24%
COc1cccc(N2CCN(c3ncnc4c3c(-c3ccccc3)cn4-c3ccc(F)cc3)CC2)c1	-19	-21%	·	25%[46.1 µM]
CC(C)(C)c1ccc(/C=N/Nc2ccc(C(=O)O)cc2)cc1	-76*	7.1µM*	3.7µM*	2µM*
COCCNC(=O)C1CCCN(Cc2ccc(C#N)cc2)CC1 (centres undefined)	-24	-19%	·	·
O=C1Nc2cccc3c2N(CCC3)C2=C1CCC2	-7	-25%	·	·
COC(=O)[C@H](Cc1ccccc1)N1C[C@@H](N2CCC[C@@H]2C)C[S+]1(=O)[O-]	·	·	·	-7%[46.1 µM]
CC(=O)N1CCc2c(sc(NC(=O)c3ccc([N+](=O)[O-])o3)c2C#N)C1	-98*	36%	·	·
Cc1cc(C(=O)NCCc2ccc(Cl)cc2)c2c(C)nn(-c3cccc(F)c3)c2n1	9	6%	·	26%[46.1 µM]
Cc1cccc(-c2nc(CSCC(=O)N3CCN(c4cccc(C)c4C)CC3)c(C)o2)c1	-65*	?	·	7%[46.1 µM]
Cc1ccc(N(CCCCN2C(=O)c3ccccc3C2=O)C(=O)c2cccs2)cc1	-83*	-29%	?	?
COc1cccc(-c2nn(-c3ccccc3)cc2C(=O)n2nnc3ccccc32)c1	35	40µM*	11%	-1%
COc1ccc(S(=O)(=O)Nc2ccc3c(c2)OCO3)cc1OC	36	98%	-17%	5%
COCCNC(=O)[C@H]1[C@H](CO)[C@H]2Cn3c(ccc(-c4ccc(F)cc4)c3=O)[C@@H]1N2C(=O)NC(C)C	3	·	·	·
C(=N\Nc1nncc2ccccc12)/c1ccccc1	200	36%	12%	?
CN1C2CCC1CC(OC(c1ccccc1)c1ccccc1)C2 (centres undefined)	-32	?	5µM*	·
Cn1ccnc1SCC(=O)Nc1cccc([N+](=O)[O-])c1	-7	22%	23%[46.1 µM]	6%
COc1ccc(CC(=O)NNS(=O)(=O)c2ccccc2[N+](=O)[O-])cc1OC	-11	-4%	3%[46.1 µM]	28%
CC1CC2C3CCC4=CC(=O)CCC4(C)C3CCC2(C)C1(O)C(=O)CO (centres undefined)	21	-8%	17%[46.1 µM]	?
O=C1C=CC(=C(c2ccc(O)cc2)c2ccc(O)cc2)C=C1	-100*	13µM*	·	·
CCOC(=O)c1c(-c2ccccc2)csc1NC(=O)c1cc(-c2ccc(F)cc2)on1	8	-13%	-13%[46.1 µM]	2%[46.1 µM]
O=C(CCCn1ncn2c(cc3occc32)c1=O)N1CCc2ccccc2C1	-17	-13%	-8%	4%
Cc1ccc(/C=N/NC(=O)CSc2nnc(-c3ccccc3)n2-c2ccc(Cl)cc2)o1	-84*	-14%	-2%	-9%
Cc1ccsc1C(=O)C1CCCN(Cc2cnc(N3CCOCC3)s2)C1 (centres undefined)	-33	25µM*	?	?
COc1cc(-c2ccccc2)nc(N)n1	71	77%	?	12µM*

Screening data deposited in PubChem by National Center for Advancing Translational Sciences (NCATS).
